The structures appear in SMILES notation. Calls of active or inactive are those of the source.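 Rule for the calls: active = compound whose NMR saturation transfer difference test with menin is positive, showing direct binding to the protein; inactive = the rest.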

Menin (Homo sapiens), sequence (O00255 whole entry, looked up, the tested form may be a part): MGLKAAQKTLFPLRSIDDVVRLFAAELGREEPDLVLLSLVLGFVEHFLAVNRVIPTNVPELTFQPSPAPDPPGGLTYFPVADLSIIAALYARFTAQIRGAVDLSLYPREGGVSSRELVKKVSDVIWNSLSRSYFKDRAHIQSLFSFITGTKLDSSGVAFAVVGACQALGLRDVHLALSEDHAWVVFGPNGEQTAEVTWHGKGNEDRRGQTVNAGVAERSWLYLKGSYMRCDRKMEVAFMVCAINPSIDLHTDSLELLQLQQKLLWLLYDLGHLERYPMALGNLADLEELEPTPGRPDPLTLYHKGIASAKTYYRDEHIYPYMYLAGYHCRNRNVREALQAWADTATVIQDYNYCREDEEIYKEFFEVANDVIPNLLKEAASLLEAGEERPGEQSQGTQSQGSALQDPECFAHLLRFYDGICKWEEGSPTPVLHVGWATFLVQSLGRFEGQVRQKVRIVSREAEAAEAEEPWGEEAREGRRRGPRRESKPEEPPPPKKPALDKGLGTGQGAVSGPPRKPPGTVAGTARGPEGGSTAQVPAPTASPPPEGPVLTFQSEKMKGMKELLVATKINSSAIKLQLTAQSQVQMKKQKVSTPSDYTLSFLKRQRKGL

The assay has as its target Menin (Homo sapiens) (UniProt O00255). The assay is described as follows: Confirmation of Inhibitors Targeting the Menin-MLL Interaction in MLL Related Leukemias: NMR spectroscopy to verify direct binding of compounds to menin. To be noted: purified menin, NMR STD binding, 100 uM. The source says:
qHTS Assay for Inhibitors Targeting the Menin-MLL Interaction in MLL Related Leukemias NIH Chemical Genomics Center [NCGC] NIH Molecular Libraries Probe Centers Network [MLPCN] MLPCN Grant: MH084875-01A1 Assay Submitter (PI): Jolanta Grembecka, Tomasz Cierpicki, University of Virginia Translocations of the MLL (Mixed Lineage Leukemia) gene are frequently found in human leukemias affecting both children and adults. Fusion of MLL to one of more than 60 genes results in generation of oncogenic proteins upregulating Hox genes, which are vital to blood cell development. Patients harboring fusion of the MLL gene suffer from aggressive leukemias and respond poorly to available therapies. All of the oncogenic fusion proteins have a preserved N-terminal fragment of MLL that has been identified to interact with menin. It has been recently discovered that association with menin is critical to the leukemogenic activity of the MLL fusion oncoproteins. Selective targeting of the menin-MLL interaction could provide an attractive therapeutic approach to develop novel drugs for MLL-related leukemias. Small molecules blocking the menin-MLL interaction should reverse the oncogenic potential of MLL fusion proteins. We have developed and optimized a fluorescence polarization-based assay for the identification of Menin-MLL inhibitors. The assay was run employing two different MLL-derived peptides. The present assay uses a 12 amino acid peptide labeled with fluorescein at its N-terminus. This peptide consists of the menin high affinity binding motif from MLL and is potently bound by menin. Another peptide with a mutated sequence, labeled with Texas Red, was used in parallel as a less stringent screen for inhibitors. The present assay was developed to confirm hits from this primary screen, examining saturation transfer differences in NMR spectra upon incubation of the menin protein with compound.
The Menin protein, the MLL-wild type (w.t.) derived peptide (N-terminal 12 amino acids), the MLL-derived peptide labeled with Texas Red and the MLL-w.t. peptide labeled with Fluorescein were kindly supplied by laboratory of Dr. Jolanta Grembecka, University of Virginia. All protein and peptide solutions were stored in single use aliquots at -80C. The Buffer components for all assays were purchased from Sigma-Aldrich (St. Louis, MO) and Invitrogen (Carlsbad, CA). Assay Reagents: 1. Menin protein 2. MLL w.t. 3. NMR buffer: 50mM phosphate, 50mM NaCl, 1mM DTT, pH = 7.5 NMR protocol: 1. Prepare 450 uL of menin (2.5 uM) in complex with 100uM compound in NMR buffer and run STD (Saturation Transfer Difference) on NMR Bruker 600 MHz 2. Prepare 450 uL of menin (2.5 uM) in complex with 100 uM compound and 25uM of MLL w.t. in NMR buffer and run STD (Saturation Transfer Difference) on NMR Bruker 600 MHz
Consider `COc1cc(-c2ccc(-[n+]3nc(-c4ccccc4)nn3-c3ccc([N+](=O)[O-])cc3)c(OC)c2)ccc1-[n+]1nc(-c2ccccc2)nn1-c1ccc([N+](=O)[O-])cc1`, for which the outcome was “inactive; negative”.

Regarding `O=C(Nc1cc(Br)ccc1O)c1cc(-c2ccc3c(c2)OCO3)on1`, the outcome is “inactive; negative”.

Turning to `CC(=O)NC1C(=O)N(CCN2CCOCC2)c2ccc(Cl)cc21` (stereo not given), the outcome was “inactive; negative”.

`CCCC[n+]1c2ccccc2cc2ccccc21`: the outcome was “inactive; negative”.

`NC(=NCCCCCCN=C(N)/N=C(\N)Nc1ccc(Cl)cc1)/N=C(\N)Nc1ccc(Cl)cc1`: the outcome is “inactive; negative”.

Consider `O=C(COC(=O)c1ccc(NS(=O)(=O)c2cccs2)cc1)Nc1nc2c(F)c(F)c(F)cc2s1`, for which the outcome is “inactive; negative”.

Turning to `COc1ccc(S(=O)(=O)Nc2cc(SCC(=O)O)c(O)c3ccccc23)cc1`, the outcome was “inactive; negative”.

In the case of `O=C(C[N+]12CC[N+](CC(=O)c3ccc(F)cc3)(CC1)CC2)c1ccc(F)cc1`, the outcome was “active; positive”.

As to `CC(c1ccccc1)c1nnc(NC(=O)Nc2ccccc2F)s1` (stereo not given), the outcome was “inactive; negative”.

As for `CC(=O)NC1C(=O)N(CCN2CCOCC2)c2ccc(C)cc21` (stereo not given), the outcome was “inactive; negative”.

For `CC(C)Sc1nc(N2CCOCC2)c2c3c(sc2n1)COC(C)(C)C3`, the outcome was “inactive; negative”.

On to `CN(C)c1ccc(C2CC(=O)C=C(Nc3ccccc3N)C2)cc1` (stereo not given), for which the outcome was “inactive; negative”.

`CCC(=O)Nc1ccc(-c2cc(-c3ccccc3)nc(-c3ccc(NC(=O)CC)cc3)n2)cc1`: the outcome is “inactive; negative”.

On to `O=C(O)CSc1cc(NS(=O)(=O)c2ccc(Br)cc2)c2ccccc2c1O`, for which the outcome is “inactive; negative”.

Regarding `COc1ccccc1C(=O)Nc1ccnn1C1CCN(CC2CC=CCC2)CC1` (stereo not given), the outcome was “active; positive”.

In the case of `CC1CCCCN1S(=O)(=O)c1ccc(C(=O)Nc2ccccc2-c2nc3ccccc3[nH]2)cc1` (stereo not given), the outcome is “inactive; negative”.

With `CCc1ccc2c(c1)C(NC(C)=O)C(=O)N2CCN1CCOCC1` (stereo not given), the outcome is “inactive; negative”.

Take `CCC[n+]1c2ccccc2cc2ccccc21`: the outcome was “inactive; negative”.

Regarding `Cc1ccc(-c2cc(C(=O)Nc3cc(C)ccc3O)no2)cc1`, the outcome is “inactive; negative”.

As for `CCOC(=O)c1cnc2ccc(OC)cc2c1Nc1ccc(N2CCN(C)CC2)cc1`, the outcome is “inactive; negative”.

Take `O=C1C(SCCO)=C(SCCO)C(=O)c2ccccc21`: the outcome is “inactive; negative”.

As for `COc1ccccc1NS(=O)(=O)c1cc(N2Cc3ccccc3C2=N)ccc1N1CCOCC1`, the outcome was “inactive; negative”.

Take `CCN(CC)Cc1cc2[nH]c3c4ccc(Cl)cc4ncc3c2cc1OC`: the outcome was “inactive; negative”.

Take `COC(=O)[C@H](C)NC(=O)c1cc2c(cn1)[nH]c1ccccc12`: the outcome was “inactive; negative”.

Regarding `CCOC(=O)c1cnc2ccc(OCC)cc2c1N1CCN(C)CC1`, the outcome is “active; positive”.

Consider `COc1ccccc1NS(=O)(=O)c1cc(NC(=O)Nc2cccc(C)c2)ccc1N1CCCCC1`, for which the outcome is “inactive; negative”.

Consider `Cc1sc2ncnc(NC3CCN(Cc4ccccc4)CC3)c2c1C`, for which the outcome is “active; positive”.

In the case of `O=C(CCC1CCCCC1)NCCN1C2=NC[C@H](Cc3ccc(O)cc3)N2C[C@H]1Cc1ccc(O)cc1`, the outcome is “active; positive”.

On to `CCC(c1nnnn1Cc1ccc(F)cc1)N1CCN(C2CCCCC2)CC1` (stereo not given), for which the outcome is “active; positive”.

On to `O=C(Nc1cc(Br)ccc1O)c1cc(-c2ccco2)on1`, for which the outcome was “inactive; negative”.

For the compound `Cc1cc(N/N=C/c2ccc(O)cc2)c2cccc(C)c2n1`, the outcome was “inactive; negative”.

On to `CNC[C@H](CC1CCCCC1)NC[C@H](Cc1ccccc1)NCCC12CC3CC(CC(C3)C1)C2`, for which the outcome is “inactive; negative”.

With `O=C(CSc1nc(O)cc(=O)n1-c1ccccc1)c1ccc(Br)cc1`, the outcome was “inactive; negative”.

Take `O=C(CS)Nc1ccc2ccccc2c1`: the outcome was “inactive; negative”.

As to `N#Cc1ccc(OCC(O)CN2CCN(C(c3ccccc3)c3ccccc3)CC2)cc1` (stereo not given), the outcome was “active; positive”.

Turning to `CN(CCOc1ccc(Cl)cc1)CC(O)c1ccccc1` (stereo not given), the outcome was “inactive; negative”.

As to `COc1ccc2[nH]c3c(C)c4ccncc4c(C)c3c2c1`, the outcome is “inactive; negative”.

With `Cc1nc(N2CCN(C)CC2)c2c3c(sc2n1)CCCC3`, the outcome is “inactive; negative”.

With `N=C1c2ccccc2CN1c1ccc(N2CCOCC2)c(S(=O)(=O)Nc2ccc(Cl)cc2)c1`, the outcome was “inactive; negative”.

Consider `COC(=O)Cc1c(C)nc2nc(-c3ccc(OC)cc3)[nH]n2c1=O`, for which the outcome is “inactive; negative”.

For the origin of these results see PubChem BioAssay AID2781 (National Center for Advancing Translational Sciences (NCATS), 2010).
